Results taken from PubChem BioAssay (NCATS).
Several values for one entry are separate records, joined by “and”; a condition that tells them apart may be missing. Identical values can stand only once. Records with an inconclusive call do not appear. Entries that show only a call come without a potency. Activity calls are given as the source filed them. Unless noted, calls come from the whole dose curve; as a rule, active = well fitted curve in the direction sought with a large enough effect; inconclusive = small, poorly fitted or top-dose-only effect, or another doubt; inactive = no such curve, though single readings can be large; an effect the other way counts as inactive or inconclusive.

Experiments:
[1] = Validation of Assay for Modulators of Lamin A Splicing (AID 1459; active = well fitted curve in the direction sought with a large enough effect in the signal ratio; the % refers to the signal ratio;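 note: cells exposed to compound for two days before reading; ratio rise marks activators and ratio drop marks inhibitors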)
Procedure, shortened: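 Dual-reporter HeLa S3 line (lamin A-EGFP minigene, DsRed2) treated with compounds 48 hrs, 0.5% DMSO final. Endpoint: EGFP/DsRed2 total intensity ratio from laser-scanning microplate cytometry.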

[2] = qHTS Assay for Lipid Storage Modulators (AID 1519; calls by dose curve); conditions: Drosophila S3 cells, BODIPY lipid droplet/cell ratio, laser cytometry, cells loaded with oleic acid; for activity change, negative = inhibition: at 57.5 µM (top of the series)
Procedure, shortened: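 Cells seeded at 5,000 per well were treated with compounds over a concentration series and loaded with oleic acid (400 uM, as added). Lipid droplet fluorescence (488 nm excitation, 500-530 nm channel) was read by laser-scanning cytometry and normalized to 20 uM Triacsin C.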

[3] = target: DNA repair nuclease/redox regulator APEX1 (Homo sapiens) (UniProt P27695); assay: qHTS Validation Assay for Inhibitors of the Human Apurinic/apyrimidinic Endonuclease 1 (APE1) (AID 1705; note: potency is the fitted concentration of half-maximal effect;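 for activity change, negative = inhibition: TAMRA fluorescence gain over two minutes as APE1 cuts a quenched THF abasic duplex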)
Sequence of DNA repair nuclease/redox regulator APEX1 (Homo sapiens) (P27695 whole entry, looked up): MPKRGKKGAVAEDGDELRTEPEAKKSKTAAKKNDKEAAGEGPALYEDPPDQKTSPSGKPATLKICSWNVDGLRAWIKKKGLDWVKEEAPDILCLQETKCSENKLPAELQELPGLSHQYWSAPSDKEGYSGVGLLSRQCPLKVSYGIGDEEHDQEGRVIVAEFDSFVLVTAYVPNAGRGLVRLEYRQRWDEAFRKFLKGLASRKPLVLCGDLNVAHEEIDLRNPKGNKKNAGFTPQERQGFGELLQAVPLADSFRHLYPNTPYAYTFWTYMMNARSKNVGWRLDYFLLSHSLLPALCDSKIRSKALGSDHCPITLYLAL
Procedure, shortened: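 Substrate: 50 nM final fluorophore/quencher THF-abasic duplex. Enzyme preincubated with compounds 15 min, RT. Progress derived from fluorescence difference, third minus first kinetic read.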

[4] = Counterscreen for APE1 Inhibitors: Fluorescent Dye Displacement Validation Assay (AID 1707)
Procedure, shortened: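 Thiazole Orange (250 nM) bound to 50 nM TAMRA-labelled dsDNA with tetrahydrofuran abasic site; displacement by DNA-binding compounds lowers fluorescence. Buffer 50 mM Tris-HCl pH 7.5, 50 mM NaCl, 2 mM MgCl2, 0.01% Tween-20; endpoint read at 480/540 nm.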

[5] = target: Endonuclease 4 (Escherichia coli (strain K12)) (UniProt P0A6C1); assay: Counterscreen for APE1 Inhibitors: qHTS Validation Assay for Inhibitors of Endonuclease IV (AID 1708)
Procedure, shortened: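 qHTS concentration-response format; LOPAC1280 tested under APE1-screen conditions. 2 nM enzyme, 15 min compound preincubation at RT, then 50 nM TAMRA/BHQ-2 abasic substrate; kinetic fluorescence read, three reads at 60 s intervals.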

[6] = qHTS for differential inhibitors of proliferation of Plasmodium falciparum line 7G8 (AID 1815);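 note: parasite growth measured after three days of incubation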; note: potency is the fitted concentration of half-maximal effect
[7] = qHTS for differential inhibitors of proliferation of Plasmodium falciparum line GB4 (AID 1816); conditions: Potency: Plasmodium falciparum GB4 proliferation inhibition;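 note: parasite growth measured after 72 h incubation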; note: potency is the fitted concentration of half-maximal effect
[8] = qHTS for differential inhibitors of proliferation of Plasmodium falciparum line 3D7 (AID 1876); note: potency is the fitted concentration of half-maximal effect
[9] = qHTS for differential inhibitors of proliferation of Plasmodium falciparum line D10 (AID 1877);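 note: parasites grown with compound for 72 h before DNA staining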; note: potency is the fitted concentration of half-maximal effect
[10] = qHTS for differential inhibitors of proliferation of Plasmodium falciparum line Dd2 (AID 1882); conditions: Potency: Plasmodium falciparum Dd2 proliferation inhibition; note: nearly all actives have a fitted effect of over 65% in size; note: potency is the fitted concentration of half-maximal effect
Procedure, shortened: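 Dd2-infected erythrocytes (0.3% parasitemia, 2.5% hematocrit final) incubated with compound 72 h at 37 C, 5% CO2; lysed with saponin/Triton buffer containing SYBR Green I, incubated overnight in the dark, then read by fluorescence (485/535 nm). Normalized to 0.29 uM artemisinin and DMSO.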

[11] = qHTS for differential inhibitors of proliferation of Plasmodium falciparum line HB3 (AID 1886); conditions: Potency: Plasmodium falciparum HB3 proliferation inhibition;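 note: parasites grown with compound for 72 h before SYBR Green readout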; note: potency is the fitted concentration of half-maximal effect
[12] = qHTS Assay for Modulators of Human Peripheral Myelin Protein 22 (PMP22) Expression/Activity (AID 1967; active = well fitted curve in the direction sought with a large enough effect in the signal ratio; the % refers to the signal ratio)
Procedure, shortened: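 Engineered MSC80 cells, Pmp22-promoter green and EF-alpha red luciferase reporters; 24h compound treatment at 37 °C. Concentration-response fits on green, red and ratio signals, each overlap-corrected, with %Activity normalized to untreated wells.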

[13] = target: Ferritin light chain (Equus caballus) (UniProt P02791); assay: qHTS Validation Assay for Identification of Novel General Anesthetics (AID 2323)
Sequence of Ferritin light chain (Equus caballus) (P02791 2-175 limits assumed): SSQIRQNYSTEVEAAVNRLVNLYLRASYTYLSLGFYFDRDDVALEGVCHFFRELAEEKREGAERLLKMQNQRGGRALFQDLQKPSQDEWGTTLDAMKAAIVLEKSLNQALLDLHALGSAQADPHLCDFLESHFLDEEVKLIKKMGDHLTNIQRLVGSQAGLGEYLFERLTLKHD
Procedure, shortened: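 Normalized fluorescence response, scaled between free 1-AMA and 1-AMA/apoferritin complex, fitted to a four-parameter Hill equation for concentration-effect values. Binding mix: 10 uM horse-spleen apoferritin, 50% saturated 1-AMA in PBS; read 380/535 nm after 10 min.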

[14] = target: ATP-dependent DNA helicase Q1 (Homo sapiens) (UniProt P46063); assay: qHTS Validation Assay for Inhibitors of RecQ-Like Dna Helicase 1 (RECQ1) (AID 2353); note: potency is the fitted concentration of half-maximal effect
Sequence of ATP-dependent DNA helicase Q1 (Homo sapiens) (P46063 whole entry, looked up): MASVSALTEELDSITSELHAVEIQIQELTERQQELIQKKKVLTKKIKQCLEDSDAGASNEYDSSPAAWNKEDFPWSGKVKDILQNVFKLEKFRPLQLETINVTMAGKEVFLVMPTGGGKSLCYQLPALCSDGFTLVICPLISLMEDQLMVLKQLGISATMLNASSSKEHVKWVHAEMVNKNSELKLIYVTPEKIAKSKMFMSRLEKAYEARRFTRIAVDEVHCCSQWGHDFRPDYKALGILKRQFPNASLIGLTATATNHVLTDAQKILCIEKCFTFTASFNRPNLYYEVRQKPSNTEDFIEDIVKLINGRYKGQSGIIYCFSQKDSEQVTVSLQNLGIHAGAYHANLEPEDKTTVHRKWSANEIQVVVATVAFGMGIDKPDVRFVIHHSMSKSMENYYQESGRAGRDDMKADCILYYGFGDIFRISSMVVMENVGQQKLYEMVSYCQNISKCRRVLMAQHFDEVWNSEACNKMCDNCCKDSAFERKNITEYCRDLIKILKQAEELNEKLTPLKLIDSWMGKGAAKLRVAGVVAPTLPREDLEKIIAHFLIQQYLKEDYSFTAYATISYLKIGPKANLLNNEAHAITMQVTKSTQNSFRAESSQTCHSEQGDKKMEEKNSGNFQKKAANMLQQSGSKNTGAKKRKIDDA
Procedure, shortened: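 50 nM RECQ1T1 preincubated 15 min with compound in Tris pH 8.0 buffer with MgCl2, DTT, Tween-20 and 2.5 ug/ml poly(dI-dC); started with 200 nM TAMRA/BHQ-2 forked duplex and 2 mM ATP. Unwinding read as fluorescence (525/598 nm), two reads 2 h apart.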

[15] = Cytometric Cell-Based qHTS for Inhibitors of the mTORC1 Signaling Pathway in MEF (Tsc2-/-, p53-/-) Cells (AID 2660);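 note: percent of cells above a phospho-rpS6 to PI ratio cutoff in each well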
Procedure, shortened: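 Tsc2-/-, p53-/- MEFs (empty vector) exposed to compound 24 h at 37 C, fixed, stained with Alexa-488 anti-phospho-rpS6 Ser235/236 and propidium iodide. Acumen laser scanning; phospho-S6/PI ratio thresholded against 7.5 nM rapamycin, reported as % positive cells.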

[16] = High Content Imaging Cell-Based qHTS for Inhibitors of the mTORC1 Signaling Pathway in MEF (Tsc2-/-, p53-/-) Cells (AID 2666);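 note: percent of cells scored positive for phospho-rpS6 Ser235/236 immunostaining by imaging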
Procedure, shortened: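 Cells were plated, dosed with compound after 24 hrs, and incubated another 24 hrs at 37 degree Celsius. Fixed cells were immunostained for phospho-rpS6 Ser235/236 and counterstained, and the normalized signal was scored as % active cells against rapamycin and DMSO controls.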

[17] = qHTS for differential inhibitors of proliferation of Plasmodium falciparum line W2 (AID 1883); conditions: Potency: Plasmodium falciparum W2 proliferation inhibition;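 note: parasites grown with compound for 72 h before lysis and staining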; note: potency is the fitted concentration of half-maximal effect
[18] = target: RecQ-like DNA helicase BLM (Homo sapiens) (UniProt P54132); assay: qHTS Validation Assay for Inhibitors of Bloom's syndrome helicase (BLM) (AID 2364); note: potency is the fitted concentration of half-maximal effect
Sequence of RecQ-like DNA helicase BLM (Homo sapiens) (P54132 whole entry, looked up): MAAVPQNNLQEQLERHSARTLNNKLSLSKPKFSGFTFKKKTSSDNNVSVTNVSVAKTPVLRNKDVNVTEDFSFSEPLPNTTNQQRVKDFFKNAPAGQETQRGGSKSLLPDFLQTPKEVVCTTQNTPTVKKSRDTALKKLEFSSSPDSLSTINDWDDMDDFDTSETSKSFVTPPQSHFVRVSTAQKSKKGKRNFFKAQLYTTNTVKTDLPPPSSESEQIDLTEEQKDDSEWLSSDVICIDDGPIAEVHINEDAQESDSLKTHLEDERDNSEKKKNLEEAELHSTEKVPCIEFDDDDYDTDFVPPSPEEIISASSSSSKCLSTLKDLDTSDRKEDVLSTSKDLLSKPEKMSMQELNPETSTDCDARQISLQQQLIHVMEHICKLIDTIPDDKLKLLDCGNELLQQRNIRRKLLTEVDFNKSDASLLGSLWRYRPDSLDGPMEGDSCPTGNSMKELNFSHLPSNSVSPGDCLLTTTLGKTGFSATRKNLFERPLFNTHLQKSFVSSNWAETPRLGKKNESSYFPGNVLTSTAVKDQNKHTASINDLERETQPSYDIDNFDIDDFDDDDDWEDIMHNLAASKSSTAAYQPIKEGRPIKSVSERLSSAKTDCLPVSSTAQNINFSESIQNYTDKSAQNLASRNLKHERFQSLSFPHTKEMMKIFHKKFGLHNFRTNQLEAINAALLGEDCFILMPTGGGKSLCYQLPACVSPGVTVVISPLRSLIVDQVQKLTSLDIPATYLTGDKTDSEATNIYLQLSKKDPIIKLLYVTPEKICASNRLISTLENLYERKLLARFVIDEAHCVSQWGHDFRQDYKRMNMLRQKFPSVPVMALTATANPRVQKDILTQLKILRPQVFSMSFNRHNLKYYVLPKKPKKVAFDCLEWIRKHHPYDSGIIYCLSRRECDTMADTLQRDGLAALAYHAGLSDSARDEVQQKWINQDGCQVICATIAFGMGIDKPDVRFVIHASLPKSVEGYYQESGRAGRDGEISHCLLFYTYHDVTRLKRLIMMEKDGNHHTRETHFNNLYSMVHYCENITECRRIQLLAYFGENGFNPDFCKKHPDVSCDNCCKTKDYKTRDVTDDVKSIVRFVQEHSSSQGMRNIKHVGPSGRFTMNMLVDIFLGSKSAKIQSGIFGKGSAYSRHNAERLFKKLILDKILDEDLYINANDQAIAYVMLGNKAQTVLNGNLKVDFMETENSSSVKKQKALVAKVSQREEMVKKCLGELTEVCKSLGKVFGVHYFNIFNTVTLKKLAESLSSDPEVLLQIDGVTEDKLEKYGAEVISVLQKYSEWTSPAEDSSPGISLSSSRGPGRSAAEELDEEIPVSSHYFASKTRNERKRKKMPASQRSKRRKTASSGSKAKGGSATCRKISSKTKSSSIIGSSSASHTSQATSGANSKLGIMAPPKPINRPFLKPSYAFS
Procedure, shortened: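 Forked 20-bp duplex substrate (200 nM, TAMRA/BHQ-2) plus 2 mM ATP added after 15 min compound preincubation with 50 nM enzyme, pH 8.0, poly(dI-dC) 2.5 ug/ml. Strand separation followed by fluorescence (525/598 nm) over 2 h, normalized to enzyme-free and DMSO controls.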

[19] = measured here: cell count channel max response
[20] = measured here: lipid channel max response

Row | Structure (SMILES) | outcome [1] | activity change, negative = inhibition [2] | max response [2, 19] | max response [2, 20] | Potency [3] | Potency [4] | Potency [5] | Potency [6] | Potency [7] | Potency [8] | Potency [9] | Potency [10] | Potency [11] | outcome [12] | Potency [13] | Potency [14] | outcome [15] | Potency [16] | Potency [17] | Potency [18]
1 | CN1C2CCC1CC(OC(=O)C(O)c1ccccc1)C2 (stereo unspecified) | inactive | 9.19% (inactive) | 16.5% | 28.9% | inactive | inactive | inactive | inactive | inactive | inactive | inactive | inactive | inactive | inactive | inactive | inactive | inactive | inactive | – | –
2 | C=C/C(C)=C/[C@@]1(C)SC(=O)C(C)=C1O | inactive | 0.111% (inactive) | 30.8% | 34% | 1 µM (active) | inactive | – | – | inactive | inactive | inactive | inactive | inactive | inactive | inactive | 8.91 µM (active) | – | – | inactive | –
3 | NC(CCCP(=O)(O)O)C(=O)O (stereo unspecified) | inactive | 0.0706% (inactive) | -11.8% | -9.55% | inactive | inactive | inactive | inactive | inactive | inactive | inactive | inactive | inactive | – | inactive | inactive | inactive | inactive | inactive | –
4 | N#C/C(=C\c1ccc(O)c(O)c1)C(=O)c1ccc(O)c(O)c1 | inactive | -0.353% (inactive) | 19.5% | 19.3% | 0.282 µM (active) | inactive | inactive | – | – | 10 µM (active) | – | – | 12.6 µM (active) | – | – | 0.282 µM (active) | inactive | inactive | 12.6 µM (active) | 8.91 µM (active)
5 | N.N.O=C(O)C1(C(=O)O)CCC1.[Pt] | inactive | 7.88% (inactive) and 0.357% (inactive) | 15.2% and -33.4% | 23.7% and -31.2% | inactive | inactive | inactive | – | – | 12.6 µM (active) | – | inactive | – | – | inactive | inactive | – | – | 10 µM (active) | –
6 | CN1CCC[C@H]1c1cccnc1 | inactive | 2.76% (inactive) and 1.23% (inactive) | 8.37% and -8.82% | 10.7% and -7.32% | inactive | inactive | inactive | inactive | inactive | inactive | inactive | inactive | inactive | inactive | inactive | inactive | inactive | inactive | inactive | –
7 | NCCCCC(=O)O | inactive | 7.28% (inactive) and -0.299% (inactive) | -8.72% and -47.7% | 11.7% and -48.3% | inactive | inactive | inactive | inactive | inactive | inactive | inactive | inactive | inactive | inactive | inactive | inactive | inactive | inactive | inactive | –
8 | CN(C)c1nc(N)c(C(=O)N=C(N)N)nc1Cl | inactive | 1.32% (inactive) | -30.3% | -31.1% | inactive | inactive | – | – | 12.6 µM (active) | 10 µM (active) | 11.2 µM (active) | inactive | 12.6 µM (active) | inactive | inactive | inactive | inactive | inactive | 12.6 µM (active) | inactive
9 | COc1cc2c(CCNC(C)=O)c[nH]c2cc1Cl | inactive | -11.4% (inactive) | -19% | -30.9% | inactive | inactive | – | inactive | inactive | inactive | inactive | inactive | – | inactive | inactive | inactive | inactive | inactive | – | –
10 | C=CC(N)CCC(=O)O (stereo unspecified) | inactive | 4.04% (inactive) | 13.5% | 19.4% | inactive | inactive | inactive | inactive | inactive | inactive | inactive | inactive | inactive | inactive | inactive | inactive | inactive | – | inactive | –
11 | Oc1ccc(C2CNCc3sccc32)cc1O (stereo unspecified) | inactive | -2.2% (inactive) | 25.9% | 25.8% | inactive | inactive | inactive | 8.91 µM (active) | 12.6 µM (active) | – | 11.2 µM (active) | 8.91 µM (active) | 11.2 µM (active) | – | – | inactive | inactive | inactive | 11.2 µM (active) | –
12 | Fc1cccc(/C=N/N=C/c2cccc(F)c2)c1 | inactive | 2.18% (inactive) | -17.3% | -14.5% | inactive | inactive | inactive | inactive | inactive | – | inactive | inactive | inactive | – | inactive | inactive | inactive | – | – | –
13 | O=c1[nH]c2cc(C(F)(F)F)ccc2n1-c1cc(C(F)(F)F)ccc1O | inactive | -0.787% (inactive) | 34.5% | 34% | inactive | inactive | – | 4.47 µM (active) | 3.98 µM (active) | – | 10 µM (active) | 8.91 µM (active) | 12.6 µM (active) | – | – | inactive | inactive | inactive | 7.08 µM (active) | –
14 | NCCCCCCCCCCN | inactive | -1.41% (inactive) | 42.1% | 42.6% | inactive | inactive | – | inactive | inactive | inactive | inactive | inactive | inactive | inactive | inactive | inactive | inactive | inactive | – | inactive
